± gives the standard deviation of the averaged measurements.
Legend:
Assay in all cases: promoter activity interaction Z-score (Lux/OD deviation from empty-vector control); higher = stronger promoter induction by the compound
[1] = test system: E. coli BW25113 acrABp lux reporter
Outline: (§1)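 Wild-type E. coli BW25113 and three single-gene deletion strains, each carrying a low-copy luxCDABE promoter reporter, were grown at 37°C in 40 µl LB Lennox per well of a 384-well plate. Every compound was applied at four 1:2 dilutions in biological duplicates, and OD600 and luminescence were read every 30 min for 12 h. Integration covered 0–8 h for wild type and 1–9 h for deletion strains, and wells under 10% of the median growth value were removed. Scores are Z-transformed residuals of growth-normalised luminescence fitted against a control.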

[2] = test system: E. coli BW25113 marRABp lux reporter
Outline: as §1

[3] = test system: E. coli BW25113 micFp lux reporter
Outline: as §1

[4] = test system: E. coli BW25113 ompFp lux reporter
Outline: as §1

[5] = test system: E. coli BW25113 robp lux reporter
Outline: as §1

[6] = test system: E. coli BW25113 soxSp lux reporter
Outline: as §1

[7] = test system: E. coli BW25113 tolCp lux reporter
Outline: as §1

[8] = 22.5 µg/ml, genetic background: wild type
[9] = 22.5 µg/ml, genetic background: ΔmarA
[10] = 22.5 µg/ml, genetic background: Δrob
[11] = 22.5 µg/ml, genetic background: ΔsoxS
[12] = 45 µg/ml, genetic background: wild type
[13] = 45 µg/ml, genetic background: ΔmarA
[14] = 45 µg/ml, genetic background: Δrob
[15] = 45 µg/ml, genetic background: ΔsoxS
[16] = 90.1 µg/ml, genetic background: wild type
[17] = 90.1 µg/ml, genetic background: ΔmarA
[18] = 90.1 µg/ml, genetic background: Δrob
[19] = 90.1 µg/ml, genetic background: ΔsoxS
[20] = 180.2 µg/ml, genetic background: wild type
[21] = 180.2 µg/ml, genetic background: ΔmarA
[22] = 180.2 µg/ml, genetic background: Δrob
[23] = 180.2 µg/ml, genetic background: ΔsoxS

For `CC(=O)Oc1ccccc1C(=O)O` [Acetylsalicylic acid], the “promoter activity interaction Z-score” value [1, 8] was -0.0985 ± 0.4, the “promoter activity interaction Z-score” value [1, 9] was -0.517 ± 0.098 and the “promoter activity interaction Z-score” value [1, 10] was -0.0077 ± 0.088. The “promoter activity interaction Z-score” value [1, 11] was -0.0154 ± 0.64, the “promoter activity interaction Z-score” value [1, 12] was -0.074 ± 0.32 and the “promoter activity interaction Z-score” value [1, 13] was 0.0467 ± 0.55. For the same compound, the “promoter activity interaction Z-score” value [1, 14] was 0.166 ± 0.1, the “promoter activity interaction Z-score” value [1, 15] was 0.231 ± 0.27 and the “promoter activity interaction Z-score” value [1, 16] was -0.285 ± 0.52. The “promoter activity interaction Z-score” value [1, 17] was -0.333 ± 1.1, the “promoter activity interaction Z-score” value [1, 18] was -0.137 ± 0.07 and the “promoter activity interaction Z-score” value [1, 19] was 0.467 ± 0.76. The “promoter activity interaction Z-score” value [1, 20] was 0.092 ± 0.075, the “promoter activity interaction Z-score” value [1, 21] was -0.505 ± 0.22 and the “promoter activity interaction Z-score” value [1, 22] was 0.377 ± 0.044. The “promoter activity interaction Z-score” value [1, 23] was 1.71 ± 1.2, the “promoter activity interaction Z-score” value [2, 8] was 0.161 ± 0.7 and the “promoter activity interaction Z-score” value [2, 9] was 0.108 ± 0.13. The “promoter activity interaction Z-score” value [2, 10] was 0.479 ± 0.51, the “promoter activity interaction Z-score” value [2, 11] was 0.261 ± 0.009 and the “promoter activity interaction Z-score” value [2, 12] was 0.512 ± 0.54. The “promoter activity interaction Z-score” value [2, 13] was 0.152 ± 0.14, the “promoter activity interaction Z-score” value [2, 14] was 0.623 ± 0.14 and the “promoter activity interaction Z-score” value [2, 15] was 0.318 ± 0.23. For the same compound, the “promoter activity interaction Z-score” value [2, 16] was 0.0791 ± 0.33, the “promoter activity interaction Z-score” value [2, 17] was -0.0396 ± 0.066 and the “promoter activity interaction Z-score” value [2, 18] was 0.404 ± 0.071. The “promoter activity interaction Z-score” value [2, 19] was 0.469 ± 0.2, the “promoter activity interaction Z-score” value [2, 20] was 1.81 ± 0.28 and the “promoter activity interaction Z-score” value [2, 21] was 1.65 ± 0.22. The “promoter activity interaction Z-score” value [2, 22] was 2.07 ± 0.099, the “promoter activity interaction Z-score” value [2, 23] was 1.89 ± 0.43 and the “promoter activity interaction Z-score” value [3, 8] was 0.2 ± 0.11. The “promoter activity interaction Z-score” value [3, 9] was 0.0379 ± 0.26, the “promoter activity interaction Z-score” value [3, 10] was 0.404 ± 0.28 and the “promoter activity interaction Z-score” value [3, 11] was 0.0828 ± 0.038. The “promoter activity interaction Z-score” value [3, 12] was 0.294 ± 0.19, the “promoter activity interaction Z-score” value [3, 13] was 0.0785 ± 0.071 and the “promoter activity interaction Z-score” value [3, 14] was 0.518 ± 0.31. The “promoter activity interaction Z-score” value [3, 15] was 0.285 ± 0.12, the “promoter activity interaction Z-score” value [3, 16] was 0.237 ± 0.08 and the “promoter activity interaction Z-score” value [3, 17] was 0.0592 ± 0.067. For the same compound, the “promoter activity interaction Z-score” value [3, 18] was 1.19 ± 0.68, the “promoter activity interaction Z-score” value [3, 19] was 0.855 ± 0.27 and the “promoter activity interaction Z-score” value [3, 20] was 1.38 ± 0.096. For the same compound, the “promoter activity interaction Z-score” value [3, 21] was 0.189 ± 0.12, the “promoter activity interaction Z-score” value [3, 22] was 2.72 ± 0.048 and the “promoter activity interaction Z-score” value [3, 23] was 2.65 ± 0.019. The “promoter activity interaction Z-score” value [4, 8] was 0.15 ± 0.52, the “promoter activity interaction Z-score” value [4, 9] was -0.0334 ± 0.0097 and the “promoter activity interaction Z-score” value [4, 10] was -0.332 ± 0.11. For the same compound, the “promoter activity interaction Z-score” value [4, 11] was -0.533 ± 0.19, the “promoter activity interaction Z-score” value [4, 12] was 0.0711 ± 0.62 and the “promoter activity interaction Z-score” value [4, 13] was -0.0561 ± 0.37. For the same compound, the “promoter activity interaction Z-score” value [4, 14] was -0.229 ± 0.49, the “promoter activity interaction Z-score” value [4, 15] was -0.162 ± 0.16 and the “promoter activity interaction Z-score” value [4, 16] was -0.597 ± 0.69. The “promoter activity interaction Z-score” value [4, 17] was -0.411 ± 0.14, the “promoter activity interaction Z-score” value [4, 18] was -0.956 ± 0.38 and the “promoter activity interaction Z-score” value [4, 19] was 0.0662 ± 0.72. For the same compound, the “promoter activity interaction Z-score” value [4, 20] was -0.594 ± 0.36, the “promoter activity interaction Z-score” value [4, 21] was -0.771 ± 0.14 and the “promoter activity interaction Z-score” value [4, 22] was -0.628 ± 0.52. The “promoter activity interaction Z-score” value [4, 23] was -0.165 ± 0.36, the “promoter activity interaction Z-score” value [5, 8] was 0.17 ± 0.36 and the “promoter activity interaction Z-score” value [5, 9] was -0.635 ± 0.24. The “promoter activity interaction Z-score” value [5, 10] was 0.299 ± 0.26, the “promoter activity interaction Z-score” value [5, 11] was -0.394 ± 1.1 and the “promoter activity interaction Z-score” value [5, 12] was 0.406 ± 0.86. The “promoter activity interaction Z-score” value [5, 13] was 0.328 ± 0.074, the “promoter activity interaction Z-score” value [5, 14] was 0.109 ± 1.1 and the “promoter activity interaction Z-score” value [5, 15] was 0.454 ± 0.65. For the same compound, the “promoter activity interaction Z-score” value [5, 16] was -0.235 ± 0.3, the “promoter activity interaction Z-score” value [5, 17] was 0.332 ± 0.19 and the “promoter activity interaction Z-score” value [5, 18] was -0.142 ± 0.65. For the same compound, the “promoter activity interaction Z-score” value [5, 19] was 0.2 ± 0.77, the “promoter activity interaction Z-score” value [5, 20] was -0.797 ± 0.23 and the “promoter activity interaction Z-score” value [5, 21] was -0.595 ± 0.25. For the same compound, the “promoter activity interaction Z-score” value [5, 22] was -0.635 ± 0.52, the “promoter activity interaction Z-score” value [5, 23] was -0.507 ± 0.57 and the “promoter activity interaction Z-score” value [6, 8] was 0.245 ± 0.03. The “promoter activity interaction Z-score” value [6, 9] was 0.396 ± 0.012, the “promoter activity interaction Z-score” value [6, 10] was 0.336 ± 0.03 and the “promoter activity interaction Z-score” value [6, 11] was 0.386 ± 0.52. For the same compound, the “promoter activity interaction Z-score” value [6, 12] was 0.214 ± 0.2, the “promoter activity interaction Z-score” value [6, 13] was 0.405 ± 0.076 and the “promoter activity interaction Z-score” value [6, 14] was 0.388 ± 0.19. For the same compound, the “promoter activity interaction Z-score” value [6, 15] was 0.494 ± 0.84, the “promoter activity interaction Z-score” value [6, 16] was 0.119 ± 0.042 and the “promoter activity interaction Z-score” value [6, 17] was 0.218 ± 0.23. For the same compound, the “promoter activity interaction Z-score” value [6, 18] was 0.406 ± 0.2, the “promoter activity interaction Z-score” value [6, 19] was 0.157 ± 0.64 and the “promoter activity interaction Z-score” value [6, 20] was 0.054 ± 0.12. The “promoter activity interaction Z-score” value [6, 21] was 0.327 ± 0.073, the “promoter activity interaction Z-score” value [6, 22] was 0.525 ± 0.097 and the “promoter activity interaction Z-score” value [6, 23] was 0.502 ± 1.1. The “promoter activity interaction Z-score” value [7, 8] was 0.458 ± 0.6, the “promoter activity interaction Z-score” value [7, 9] was -1.26 ± 1.6 and the “promoter activity interaction Z-score” value [7, 10] was -0.642 ± 0.11. The “promoter activity interaction Z-score” value [7, 11] was 0.238 ± 0.11, the “promoter activity interaction Z-score” value [7, 12] was 0.0937 ± 0.17 and the “promoter activity interaction Z-score” value [7, 13] was 0.783 ± 0.48. For the same compound, the “promoter activity interaction Z-score” value [7, 14] was 0.602 ± 0.1, the “promoter activity interaction Z-score” value [7, 15] was 0.898 ± 0.65 and the “promoter activity interaction Z-score” value [7, 16] was 0.202 ± 0.78. The “promoter activity interaction Z-score” value [7, 17] was 1.21 ± 0.39, the “promoter activity interaction Z-score” value [7, 18] was 1.08 ± 0.51 and the “promoter activity interaction Z-score” value [7, 19] was 1.29 ± 0.033. For the same compound, the “promoter activity interaction Z-score” value [7, 20] was -0.456 ± 0.15, the “promoter activity interaction Z-score” value [7, 21] was -0.659 ± 0.06 and the “promoter activity interaction Z-score” value [7, 22] was 1.91 ± 0.78. The “promoter activity interaction Z-score” value [7, 23] was 2.01 ± 0.4.
